# Experimental data as given in PubChem BioAssay (NCATS).
# Values without a mark were called inactive. Activity calls are given as the source filed them. Calls follow the shape of the dose curve; as a rule, active = well fitted curve in the direction sought with a large enough effect; inconclusive = small, poorly fitted or top-dose-only effect, or another doubt; inactive = no such curve, though single readings can be large or run the other way.
# Assay: Cellular Toxicity (caspase-3) HUV-EC-C (AID 656)
# Details: HUV-EC-C cells, caspase-3 activation (apoptosis), vehicle = 0, 100 µM tamoxifen = 100%; series mostly up to 92.2 µM; caspase-3 activation: at the top concentration
# Text: NIH Chemical Genomics Center [NCGC]
# NIH Molecular Libraries Screening Centers Network [MLSCN]
# National Institutes of Environmental Health Sciences [NIEHS]
# National Toxicology Program [NTP]
# We have developed a 1536-well cell-based assay for quantitative high throughput screening (qHTS) against a number of cell lines to determine in vitro caspase 3/7 of small molecules. This particular assay uses the HUV-EC-C cell line which is derived from normal human vascular endothelial cells.
# NCGC Assay Protocol Summary:
# The Caspase-Glo 3/7 assay (Promega) is a homogeneous method to measure caspase-3 and caspase-7 activities in cultured cells. The quantitation of caspase 3/7 activity is based on the cleavage of a peptide-aminoluciferin substrate. After caspase cleaves the substrate the free aminoluciferin is liberated and serves as the substrate of luciferase, which generates the light. The luminescent signal is proportional to amount of caspase 3/7 activity present.
# Using the Caspase-Glo 3/7 assay, the amount of caspase 3/7 activity was measured in the HUV-EC-C cell line with complete culture medium following compound treatment for 16 hours. The assay was performed in opaque white 1536-well plates. In the screen, tamoxifen and doxorubicin were used as positive controls. Library compounds were measured for their ability to cause the activation of caspase 3/7 in the cell line, as reflected by an increase in luminescence signal, in a concentration-dependent manner. Data were normalized to the controls for basal activity (DMSO only) and 100% stimulation (100 uM tamoxifen). AC50 values were determined from concentration-response data modeled with the standard Hill equation.
# qHTS protocol for caspase 3/7 assay in HUV-EC-C cell line
# [Step] [Parameter] [Value] [Description]
# 1. Reagent; 5 uL; 1000 HUV-EC-C cells/well
# 2. Time; 5 hr; 37 °C incubation
# 4. Controls; 23 nL; Tamoxifen 0.23 uM to 100 uM & doxorubicin 7.0 pM to 100 uM
# 5. Time; 16 hr; 37 °C incubation
# 6. Reagent; 5 uL; Caspase-Glo 3/7 reagent
# 7. Time; 20 min; Room Temperature
# 8. Detection; Luminescence; Viewlux plate reader
# Keywords: caspase 3/7, apoptosis, HUV-EC-C cell line, luminescence, NTPHTS, NTPHTS_NCGC, NIEHS, EPA, DSSTox, MLSMR, MLSCN, NIH Roadmap, qHTS, NCGC
Structure (SMILES),outcome,caspase-3 activation
CCCOC(=O)c1ccc(O)cc1,inactive,–
O=C(O)/C=C\C(=O)O,–,-3.16%
CCCCCCCCCCCCCCCCCC(=O)O,–,6.94%
Oc1ccccc1O,–,5.63%
O=C1CN(/N=C/c2ccc([N+](=O)[O-])o2)C(=O)N1,–,-5.94%
c1ccc2sc(SSc3nc4ccccc4s3)nc2c1,–,-5.76%
S=c1[nH]c2ccccc2s1,–,-2.4%
Nc1ccc([N+](=O)[O-])cc1O,–,-2.8%
CN(C)CCC(c1ccc(Cl)cc1)c1ccccn1 (centres undefined),–,-2.02%
O=C(O)c1cc(O)c(O)c(O)c1,–,-6.54%
NCCO,–,-4.27%
CN(C)c1ccc(N=NS(=O)(=O)O)cc1,–,-7.15%
CN1CCC[C@H]1c1cccnc1,–,0.778%
C#C[C@]1(O)CC[C@H]2[C@@H]3CCc4cc(O)ccc4[C@H]3CC[C@@]21C,–,-5.72%
CN(C)c1ccc(C(=C2C=CC(=[N+](C)C)C=C2)c2ccccc2)cc1,–,-7.73%
COc1cc(/C=C/C(=O)CC(=O)/C=C/c2ccc(O)c(OC)c2)ccc1O,–,-6.01%
O=c1cc(-c2ccccc2)oc2ccccc12,–,-8.34%
Nc1ccc(O)c([N+](=O)[O-])c1,–,-2.45%
Nc1ccc(O)c(C(=O)O)c1,–,-2.81%
COc1cc(CNC(=O)CCCC/C=C/C(C)C)ccc1O,–,0.998%
c1cnc2c(c1)ccc1cccnc12,–,-5.35%
CC(C)NCC(O)COc1cccc2ccccc12 (centres undefined),–,3.09%
Nc1nc2ccc([N+](=O)[O-])cc2s1,–,-5.12%
CC1(C)S[C@@H]2[C@H](NC(=O)[C@H](N)c3ccccc3)C(=O)N2[C@H]1C(=O)O,–,1.14%
